# Assay results as given in PubChem BioAssay (NCATS).
# Where “and” joins values, the source holds several entries; their conditions need not be identical. Equal entries are not always repeated. Inconclusive results are not listed. Calls of active or inactive are those of the source. Unless noted, calls follow the shape of the full dose curve.
# Tested on: not listed separately
# Test: AP1 Signaling Pathway (AID 357; active = well fitted curve in either direction with a large enough effect, not every such curve was filed as active;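 also: ME-180 reporter cells stimulated with EGF at its EC50 level; % is scaled to controls: 0 for no effect and ±100 for the full control effect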)
# Conditions: ME-180 (cervical carcinoma) AP-1-bla reporter, EGF-induced, beta-lactamase ratio, 5 h; at 7.69 µM (top of the series) unless noted
# Outline: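 Beta-lactamase reporter under AP-1 response element, ME-180 background. Stimulus: EC50 EGF. Compound exposure 5 h, 37 °C. Detection: CCF4, 2.5 h RT, 460/530 nm. Values: AC50 from titration.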
row,Structure (SMILES),"activity change, negative = inhibition"
1,COCCn1c(=O)c(C)nc2cnc(Nc3ccccc3)nc21,-18.1% (inactive)
2,COc1cccc(Cn2c(=O)cnc3cnc(N4CCN(C)CC4)nc32)c1,-3.06% (inactive)
3,CN1CCN(c2ccnc(-c3ccc(N(C)C)cc3)n2)CC1,-4.67% (inactive)
4,COC(=O)C1=CO[C@@H](C)[C@H]2CN3CCc4c([nH]c5ccccc45)[C@@H]3C[C@H]12,-20.4% [at 17.2 µM] (inactive) and -6.91% [at 17.2 µM] (inactive)
5,CC12CC[C@@H]3c4ccc(OS(=O)(=O)O)cc4CC[C@H]3C1CCC2=O (some centres undefined),19.9% [at 17.2 µM] (inactive)
6,CN(C)C(=O)c1ccc(-c2nc(N(C)C)c3ccccc3n2)cc1,-11.7% (inactive)
7,COc1ccccc1-c1nccc(NCc2ccccc2)n1,-2.63% (inactive)
8,CC(C)(S)[C@H](N)C(=O)O,1.59% (inactive)
9,CN(C)CC/C=C1\c2ccccc2CSc2ccccc21,28.4% [at 17.2 µM] (inactive)
10,Cc1cnc(CNc2ncnc3ccc(-c4ccccc4C(F)(F)F)cc23)cn1,15.7% (inactive)
11,C[C@@H]1CCC[C@H](C)N1NC(=O)c1ccc(Cl)c(S(N)(=O)=O)c1,2.6% [at 17.2 µM] (inactive) and 10.6% [at 17.2 µM] (inactive)
12,FC(F)(F)c1ccccc1-c1ccc2ncnc(NCc3cccs3)c2c1,13.7% (inactive)
13,COc1ccccc1CNc1cc(-c2cccc(C#N)c2)ncn1,-5.31% (inactive)
14,CC(C)N1CCN(c2ccc(OC[C@@H]3CO[C@@](Cn4cncn4)(c4ccc(Cl)cc4Cl)O3)cc2)CC1,0.955% [at 17.2 µM] (inactive)

# Molecular target: Cytochrome P450 1A2 (Homo sapiens) (UniProt P05177)
# Test: p450-cyp1a2 (AID 410); also: potency is read from the fitted curve at half-maximal effect;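 as to activity change, negative = inhibition: -100% = full effect of reference inhibitor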
# Conditions: recombinant CYP1A2, luciferin-ME demethylation, luminescence; series mostly up to 57 µM; activity change, negative = inhibition: at the top concentration
# Outline: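 O-Demethylation of luciferin 6' methyl ether by human CYP1A2 is monitored as luciferase luminescence. Substrate sits at Km (100uM); enzyme is 20nM. Values are scaled to 57 uM furafylline as maximal inhibition.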
# Cytochrome P450 1A2 (Homo sapiens), sequence (P05177 whole entry, looked up): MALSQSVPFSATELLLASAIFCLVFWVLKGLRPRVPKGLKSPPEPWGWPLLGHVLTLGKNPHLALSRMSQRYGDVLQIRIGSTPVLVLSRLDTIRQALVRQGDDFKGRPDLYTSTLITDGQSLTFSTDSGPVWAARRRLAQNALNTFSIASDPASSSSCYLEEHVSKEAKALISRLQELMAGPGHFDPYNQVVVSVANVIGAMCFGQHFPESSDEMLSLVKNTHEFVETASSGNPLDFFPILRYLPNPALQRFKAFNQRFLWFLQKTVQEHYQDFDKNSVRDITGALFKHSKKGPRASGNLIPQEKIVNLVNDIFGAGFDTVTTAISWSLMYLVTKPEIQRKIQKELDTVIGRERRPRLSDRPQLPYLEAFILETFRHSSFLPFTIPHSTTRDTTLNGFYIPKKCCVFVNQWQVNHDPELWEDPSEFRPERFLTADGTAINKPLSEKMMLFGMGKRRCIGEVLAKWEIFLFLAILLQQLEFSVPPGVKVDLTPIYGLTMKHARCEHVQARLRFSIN
Structure (SMILES),Potency,"activity change, negative = inhibition"
FC(F)(F)c1ccccc1-c1ccc2ncnc(N3CCOCC3)c2c1,0.251 µM (active),
CN1CCN(c2ccnc(-c3ccc(N(C)C)cc3)n2)CC1,0.794 µM (active),
COc1ncc2nc(-c3cccs3)c(=O)n(C)c2n1,2 µM (active),
CN1CCCC[C@@H]1CCN1c2ccccc2Sc2ccc(S(C)=O)cc21 (some centres undefined),inactive,
N#Cc1cccc(-c2ccc3ncnc(NCc4ccccc4)c3c2)c1,0.1 µM (active),
CN(C)C(=O)c1ccc(-c2nc(N(C)C)c3ccccc3n2)cc1,10 µM (active),
COc1ccccc1-c1nccc(NCc2ccccc2)n1,2.51 µM (active),
CN1CCN(c2ncc3ncc(=O)n(-c4ccccc4)c3n2)CC1,2.51 µM (active),
CN(C)CC/C=C1\c2ccccc2CSc2ccccc21,,-6.7% [at 25.6 µM] (inactive)
Cc1cnc(CNc2ncnc3ccc(-c4ccccc4C(F)(F)F)cc23)cn1,12.6 µM (active),
COc1ccccc1CNc1ncnc2ccc(-c3cccc(C#N)c3)cc12,0.251 µM (active),
C[C@@H]1CCC[C@H](C)N1NC(=O)c1ccc(Cl)c(S(N)(=O)=O)c1,,-0.8% [at 25.6 µM] (inactive)
FC(F)(F)c1ccccc1-c1ccc2ncnc(NCc3cccs3)c2c1,7.94 µM (active),
COc1ccccc1CNc1cc(-c2cccc(C#N)c2)ncn1,3.98 µM (active),
CC(C)N1CCN(c2ccc(OC[C@@H]3CO[C@@](Cn4cncn4)(c4ccc(Cl)cc4Cl)O3)cc2)CC1,,-3.4% [at 25.6 µM] (inactive)

# Tested on: not listed separately
# Test: Cell Viability - BJ (AID 421);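 also: potency is read from the fitted curve at half-maximal effect; cells exposed to compound for 40 hours at 37 °C before readout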
# Conditions: BJ fibroblast viability, qHTS
# Outline: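 Cytotoxicity in human BJ foreskin fibroblasts is scored as loss of cellular ATP after a 40-hour exposure, measured by luciferase luminescence. Controls are DMSO and 100 uM tamoxifen.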
row,Structure (SMILES),Potency
1,Cc1occc(=O)c1O,> 92 µM (inactive)
2,C=C(C)[C@H]1CC=C(C)C(=O)C1,> 92 µM (inactive)
3,COS(C)(=O)=O,> 92 µM (inactive)
4,CC1=CC(=O)CC(C)(C)C1(O)/C=C/C(C)=C\C(=O)O (centres undefined),> 92 µM (inactive)
5,C=CC(C)(O)CCC=C(C)C (centres undefined),> 92 µM (inactive)

# Tested on: not listed separately
# Test: Cell Viability - Jurkat (AID 426;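 active = dose-dependent loss of cell ATP signal giving a full or clear fitted curve, ranked by lower potency value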;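 also: potency is read from the fitted curve at half-maximal effect; cells exposed to compound for 40 hours at 37 °C before ATP read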)
# Conditions: qHTS
# Outline: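 Cells of the human T-cell leukemia line Jurkat (E6-1) are seeded at 5000 per well, treated with compound across a concentration range for 40 hours at 37 °C, then lysed with CellTiter-Glo; luminescence reports ATP.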
row,Structure (SMILES),Potency
1,Cc1occc(=O)c1O,> 92 µM (inactive)
2,C=C(C)[C@H]1CC=C(C)C(=O)C1,> 92 µM (inactive)
3,COS(C)(=O)=O,> 92 µM (inactive)
4,CC1=CC(=O)CC(C)(C)C1(O)/C=C/C(C)=C\C(=O)O (centres undefined),> 92 µM (inactive)
5,C=CC(C)(O)CCC=C(C)C (centres undefined),> 92 µM (inactive)

# Tested on: not listed separately
# Test: Cell Viability - Hek293 (AID 427;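 active = compounds whose dose-response curve shows a full or clear partial loss of cell viability, called from curve shape rather than a numeric limit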;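 also: potency is read from the fitted curve at half-maximal effect; cells exposed to compound for 40 hours at 37 °C before reading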)
# Conditions: qHTS
# Outline: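 qHTS, human embryonic kidney (adenovirus-transformed) cells; 40 hr cpd, 37 °C; CellTiter-Glo ATP luminescence. Norm: DMSO = 0, 100 uM tamoxifen = 100% inhibition. Hill-fit AC50.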
row,Structure (SMILES),Potency
1,Cc1occc(=O)c1O,> 92 µM (inactive)
2,C=C(C)[C@H]1CC=C(C)C(=O)C1,> 92 µM (inactive)
3,COS(C)(=O)=O,> 92 µM (inactive)
4,CC1=CC(=O)CC(C)(C)C1(O)/C=C/C(C)=C\C(=O)O (centres undefined),> 92 µM (inactive)
5,C=CC(C)(O)CCC=C(C)C (centres undefined),> 92 µM (inactive)

# Tested on: not listed separately
# Test: Cell Viability - HepG2 (AID 433);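 also: potency is read from the fitted curve at half-maximal effect; potency for ATP loss meaning cytotoxicity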
# Conditions: qHTS
# Outline: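 Cytotoxicity is scored as loss of intracellular ATP in HepG2 cells exposed to compounds for 40 h. Concentration-response curves, normalized to DMSO and 100 uM tamoxifen, give AC50 values.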
row,Structure (SMILES),Potency
1,Cc1occc(=O)c1O,> 92 µM (inactive)
2,C=C(C)[C@H]1CC=C(C)C(=O)C1,> 92 µM (inactive)
3,COS(C)(=O)=O,> 92 µM (inactive)
4,CC1=CC(=O)CC(C)(C)C1(O)/C=C/C(C)=C\C(=O)O (centres undefined),> 92 µM (inactive)
5,C=CC(C)(O)CCC=C(C)C (centres undefined),> 92 µM (inactive)

# Tested on: not listed separately
# Test: Cell Viability - MRC5 (AID 434);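 also: potency is read from the fitted curve at half-maximal effect; potency reflects cytotoxicity seen as loss of intracellular ATP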
# Conditions: MRC5 lung fibroblast viability, qHTS
# Outline: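 AC50 values come from Hill-equation fits of intracellular ATP loss, measured by CellTiter-Glo luminescence. Normal lung fibroblasts (MRC5) had 40 hr compound treatment at 37 C, normalized between DMSO and 100 uM tamoxifen.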
row,Structure (SMILES),Potency
1,Cc1occc(=O)c1O,> 92 µM (inactive)
2,C=C(C)[C@H]1CC=C(C)C(=O)C1,> 92 µM (inactive)
3,COS(C)(=O)=O,> 92 µM (inactive)
4,CC1=CC(=O)CC(C)(C)C1(O)/C=C/C(C)=C\C(=O)O (centres undefined),> 92 µM (inactive)
5,C=CC(C)(O)CCC=C(C)C (centres undefined),> 92 µM (inactive)
